Assay [1] in a line: Validation of Assay for Modulators of Lamin A Splicing (AID 1459; active means well fitted curve in the direction sought with a large enough effect in the signal ratio; the % refers to the signal ratio;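 further: cells exposed to compound for two days before reading; 0% is about no effect; ratio rise marks activators and ratio drop marks inhibitors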). The method in brief: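 Readout: ratio of GFP (500-530 nm) to RFP (575-640 nm) total object intensity by 488 nm laser-scanning cytometry after 48 hrs. Cells were HeLa S3 clones carrying lamin A-EGFP minigene plus DsRed2 viability reporter; vehicle 0.5% DMSO final.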
Assay [2] can be described thus: Counterscreen for APE1 Inhibitors: Fluorescent Dye Displacement Validation Assay (AID 1707).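 Further: plate controls were ThO with dsDNA and no compound for no effect and ThO without dsDNA for full effect.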 The method in brief: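 Assay buffer: Tris-HCl pH7.5 with 50mM NaCl, 2 mM MgCl2, 0.01% Tween-20. Dye 250 nM, duplex 50 nM final. Readout: decrease in ThO endpoint fluorescence, 480 nm excitation, 540 nm emission.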
A general note: Counterscreens check selectivity or assay interference.

Assay [3] addresses Endonuclease 4 (Escherichia coli (strain K12)) (UniProt P0A6C1). The assay can be described thus: Counterscreen for APE1 Inhibitors: qHTS Validation Assay for Inhibitors of Endonuclease IV (AID 1708). Further: on the % scale 0 is the no-effect control and ±100 the full control effect. The method in brief:
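E. coli EndoIV at 2 nM final, preincubated 15 min at room temperature with compound, then 50 nM TAMRA/BHQ-2 THF abasic-site duplex added. Buffer: 50 mM Tris-HCl pH 7.5, 50 mM NaCl, 2 mM MgCl2, 1 mM DTT, 0.01% Tween-20. Kinetic fluorescence increase, third minus first read.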

The nature of assay [4]: qHTS for differential inhibitors of proliferation of Plasmodium falciparum line 3D7 (AID 1876).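 Further: parasite growth measured after three days of culture; 0% = vehicle wells and -100% = reference inhibitor wells.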 Background: Quantitative high-throughput screening tests each substance at several concentrations.
Assay [5] can be described thus: qHTS for differential inhibitors of proliferation of Plasmodium falciparum line D10 (AID 1877).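 Further: parasites grown with compound for 72 h before DNA staining; plate controls were vehicle wells for no effect and reference inhibitor wells for full effect.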
Assay [6] in a line: qHTS for differential inhibitors of proliferation of Plasmodium falciparum line Dd2 (AID 1882).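 Further: series mostly up to about 29 µM; plate controls were DMSO vehicle for no effect and 0.29 µM artemisinin for full effect; nearly all actives have a fitted effect of over 65% in size.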 Particulars: Potency: Plasmodium falciparum Dd2 proliferation inhibition. The method in brief: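 Dd2-infected erythrocytes (0.3% parasitemia, 2.5% hematocrit final) incubated with compound 72 h at 37 C, 5% CO2; lysed with saponin/Triton buffer containing SYBR Green I, incubated overnight in the dark, then read by fluorescence (485/535 nm). Normalized to 0.29 uM artemisinin and DMSO.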

Assay [7] is described as follows: qHTS for differential inhibitors of proliferation of Plasmodium falciparum line HB3 (AID 1886).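 Further: parasites grown with compound for 72 h before SYBR Green readout; plate controls were vehicle for no effect and reference inhibitor for full effect.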 Conditions: Potency: Plasmodium falciparum HB3 proliferation inhibition.
Assay [8] can be described thus: qHTS Assay for Modulators of Human Peripheral Myelin Protein 22 (PMP22) Expression/Activity (AID 1967; active means well fitted curve in the direction sought with a large enough effect in the signal ratio; the % refers to the signal ratio;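 further: 0% = untreated cells and 100% end not stated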). The method in brief:
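Mouse MSC80 Schwann line, Pmp22 promoter–CBG68 reporter, EF-alpha–CBR internal control. 24h compound exposure, 37 °C/5% CO2, DMEM + 10% FBS. Readout: corrected green/red luminescence ratio, normalized to untreated cells; concentration-response curves fitted and classified.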

Assay [9] deals with Ferritin light chain (Equus caballus) (UniProt P02791). The assay can be described thus: qHTS Validation Assay for Identification of Novel General Anesthetics (AID 2323). Further: series mostly up to about 77 µM; on the % scale 0 is the no-effect control and ±100 the full control effect. The method in brief:
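10 uM horse-spleen apoferritin + 1-AMA (50% saturated, PBS); cpd pin-transferred, 10 min RT. Ex 380/Em 535 nm endpoint. Activity normalized between free 1-AMA and 1-AMA/apoferritin; 4-parameter Hill fit of concentration-response.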

In assay [10] the target is ATP-dependent DNA helicase Q1 (Homo sapiens) (UniProt P46063). The assay can be described thus: qHTS Validation Assay for Inhibitors of RecQ-Like Dna Helicase 1 (RECQ1) (AID 2353).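 Further: plate controls were DMSO vehicle for no effect and enzyme-free control for full effect.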 The method in brief:
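50 nM RECQ1T1 preincubated 15 min with compound in Tris pH 8.0 buffer with MgCl2, DTT, Tween-20 and 2.5 ug/ml poly(dI-dC); started with 200 nM TAMRA/BHQ-2 forked duplex and 2 mM ATP. Unwinding read as fluorescence (525/598 nm), two reads 2 h apart.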

The nature of assay [11]: Validation screen for inhibitors of Lassa infection (AID 463096; calls by dose curve; further: on the % scale 0 is the no-effect control and ±100 the full control effect).
Assay [12] in a line: Validation screen for small molecules that induce DNA re-replication in MCF 10A normal breast cells (AID 463097). Further: 0% is about no effect; nearly all actives have a fitted effect of over 60% in size. The method in brief:
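250 MCF 10A cells/well; compound pin-transferred; 48 hr, 37 C, 5% CO2; Hoechst 40 min; imaged 405/500-530 nm. Hits = more high-intensity nuclei.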

A short description of assay [13]: Quantitative high throughput screen for delayed death inhibitors of the malarial parasite plastid, 96 hour incubation (AID 488745). Further: series mostly up to about 29 µM; on the % scale 0 is the no-effect control and ±100 the full control effect; nearly all actives have a fitted effect of over 70% in size. The method in brief:
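Luciferase-expressing P. falciparum in erythrocytes (2% hematocrit, 0.1% parasitemia) incubated with compound for 96 h at 37 C, 5% CO2, in RPMI 1640 with 0.5% Albumax. Growth inhibition read as decreased luminescence.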

The target in assay [14] is M-phase phosphoprotein 8 (Homo sapiens) (UniProt Q99549). The assay can be described thus: qHTS Validation Assay for Inhibitors for MPP8 Chromodomain Interactions with Methylated Histone Tails (AID 488949). Further: potency means the concentration at half of the fitted maximal effect; nearly all actives have a fitted effect of over 55% in size. The method in brief: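 AlphaScreen read-out: streptavidin donor and nickel chelate acceptor beads (final 10 ug/mL), 30 min in the dark at RT. Complex of 50 nM MPP8 and 50 nM b-H3(1-18)K9me3 peptide had been exposed to compounds for 30 min beforehand.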

In assay [15] the target is Transient receptor potential cation channel subfamily V member 1 (Homo sapiens) (UniProt Q8NER1). Put plainly: HTS Assay for Compounds that Act as Enhancers of the Vanilloid Receptor 1 (AID 488979). Further: 0% is about no effect. The method in brief: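 TRPV1 cells loaded with Fluo-8 calcium dye; compound added and Ca2+ signal (ex 480/em 520 nm) followed 3 min, then capsaicin at EC20 added and read 2 more min to detect enhancement.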

For assay [16], the target named is Thyrotropin receptor (Homo sapiens) (UniProt P16473). The assay can be described thus: qHTS Assay for Antagonists of the Thyroid Stimulating Hormone Receptor (AID 488980). Further: series mostly up to about 58 µM; 0% is about no effect. The method in brief:
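TSHR-HEK293 cells; 70 uM RO 20-1724 PDE inhibitor; compound + EC80 TSH (4 nM final); anti-cAMP cryptate antibody/cAMP-d2 in lysis buffer, 30 min RT; HTRF 665/620 nm read.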

The target of assay [17] is Thyrotropin-releasing hormone receptor (Homo sapiens) (UniProt P34981). Put plainly: qHTS for Small Molecule Agonists and Allosteric Enhancers of Human TRH Receptor: Validation Screen for Agonists (AID 493127;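 active means calcium activation more than 3 SD above the typical response in the agonist read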; further: 0% is about no effect). Particulars: TRH receptor agonist cell assay; at 2 µM; hits give high values. The method in brief:
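TRHR cells loaded with fluo-8 calcium dye; FDSS kinetic fluorescence (Ex 480/Em 530) read at 1 s/cycle after 23 nL compound addition. Agonist-mode calcium response recorded before the 10 nM TRH (EC20) addition.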

Assay [18] has as its target Galactokinase (Homo sapiens) (UniProt P51570). Put plainly: qHTS Validation Assay for Inhibitors of Human Galactokinase (GALK) (AID 493189). Further: 0% is about no effect. The method in brief:
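Luminescence from leftover ATP (Kinase-Glo Plus, 10 min) served as read-out after a 1 h room-temperature reaction of 5 nM GALK, 100 uM galactose and 35 uM ATP at pH8.0.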

Assay [19] in a line: Validation screen for small molecules that induce DNA re-replication in SW480 colon adenocarcinoma cells (AID 504364). Further: 0% is about no effect. The method in brief: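 SW480 cells (250/well) exposed 48 h at 37 C, 5% CO2, then Hoechst-stained 40 min. Nuclear DNA content imaged by fluorescence scanning (405 nm excitation, 500-530 nm emission); re-replication scored as increased nuclei with elevated intensity.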

The target of assay [20] is Voltage-gated inwardly rectifying potassium channel KCNH2 (Homo sapiens) (UniProt Q12809). The assay can be described thus: qHTS Assay for Small Molecule Inhibitors of the Human hERG Channel Activity (AID 588834).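 Further: top concentration of the series differs between compounds; on the % scale 0 is the no-effect control and ±100 the full control effect; lower thallium flux fluorescence means stronger hERG block; nearly all actives have a fitted effect of over 50% in size.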 The method in brief: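 Concentration-response qHTS measuring drop in thallium-sensitive dye signal. U2OS cells carrying BacMam hERG; compound exposure ~10 min, then stimulation buffer and 2 min read at 1 sec intervals.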

In assay [21] the target is N-terminal Xaa-Pro-Lys N-methyltransferase 1 (Homo sapiens) (UniProt Q9BV86). The assay can be described thus: qHTS Assay for Inhibitors of N-terminal methyltransferase 1 (NTMT1): LOPAC validation of the NTMT1 SAHH-coupled ThioGlo3 Assay (AID 1347143).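 Further: SAH from peptide methylation measured as thiol fluorescence via SAHH coupling and ThioGlo3; on the % scale 0 is the no-effect control and ±100 the full control effect; nearly all actives have a fitted effect of over 70% in size.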 The method in brief: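 Recombinant human NTMT1 (125nM) was pre-incubated 1 min at room temperature with compounds over a concentration range, then a mix of 100uM SAM, 10uM SAHH and 15uM ThioGlo3 (concentrations in added reagent) was added. ThioGlo3 fluorescence (ex 340/em 450nm) after 30 min was normalized to the initial reading.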

Unmarked numbers belong to inactive results. Records with an inconclusive call do not appear. Active and inactive are the calls of the source. Unless noted, the call rests on the fitted dose curve; in most records, active means well fitted curve in the direction sought with a large enough effect; inconclusive means small, poorly fitted or top-dose-only effect, or another doubt; inactive means no such curve, though single readings can be large; an effect the other way counts as inactive or inconclusive.

Sequence of Ferritin light chain (Equus caballus) (P02791 2-175 limits assumed): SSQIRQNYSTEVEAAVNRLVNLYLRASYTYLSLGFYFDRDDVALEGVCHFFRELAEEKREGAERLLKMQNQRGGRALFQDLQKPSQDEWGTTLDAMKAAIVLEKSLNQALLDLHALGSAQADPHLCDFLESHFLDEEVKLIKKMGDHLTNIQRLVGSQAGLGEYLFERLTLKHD
Sequence of Thyrotropin receptor (Homo sapiens) (P16473 whole entry, looked up): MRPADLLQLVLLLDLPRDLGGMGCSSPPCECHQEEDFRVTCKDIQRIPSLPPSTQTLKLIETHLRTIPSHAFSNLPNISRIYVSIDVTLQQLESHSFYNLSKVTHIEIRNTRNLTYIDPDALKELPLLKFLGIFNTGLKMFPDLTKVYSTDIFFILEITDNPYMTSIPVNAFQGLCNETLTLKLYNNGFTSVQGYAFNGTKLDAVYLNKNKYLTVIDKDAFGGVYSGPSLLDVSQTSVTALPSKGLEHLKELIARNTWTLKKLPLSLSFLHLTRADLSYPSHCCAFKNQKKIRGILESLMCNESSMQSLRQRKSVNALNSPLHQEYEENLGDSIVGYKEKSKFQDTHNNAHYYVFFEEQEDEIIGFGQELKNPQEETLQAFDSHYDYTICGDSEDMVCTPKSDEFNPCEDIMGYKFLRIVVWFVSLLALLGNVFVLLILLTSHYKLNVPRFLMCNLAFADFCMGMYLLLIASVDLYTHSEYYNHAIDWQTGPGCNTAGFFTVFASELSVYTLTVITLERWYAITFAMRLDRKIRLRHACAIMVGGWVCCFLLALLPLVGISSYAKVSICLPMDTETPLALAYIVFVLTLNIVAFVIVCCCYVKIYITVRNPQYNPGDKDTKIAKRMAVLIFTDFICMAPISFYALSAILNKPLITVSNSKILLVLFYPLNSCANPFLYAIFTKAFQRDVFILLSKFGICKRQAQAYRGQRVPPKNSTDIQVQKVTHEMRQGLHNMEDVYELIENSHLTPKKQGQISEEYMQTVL
Sequence of Voltage-gated inwardly rectifying potassium channel KCNH2 (Homo sapiens) (Q12809 whole entry, looked up): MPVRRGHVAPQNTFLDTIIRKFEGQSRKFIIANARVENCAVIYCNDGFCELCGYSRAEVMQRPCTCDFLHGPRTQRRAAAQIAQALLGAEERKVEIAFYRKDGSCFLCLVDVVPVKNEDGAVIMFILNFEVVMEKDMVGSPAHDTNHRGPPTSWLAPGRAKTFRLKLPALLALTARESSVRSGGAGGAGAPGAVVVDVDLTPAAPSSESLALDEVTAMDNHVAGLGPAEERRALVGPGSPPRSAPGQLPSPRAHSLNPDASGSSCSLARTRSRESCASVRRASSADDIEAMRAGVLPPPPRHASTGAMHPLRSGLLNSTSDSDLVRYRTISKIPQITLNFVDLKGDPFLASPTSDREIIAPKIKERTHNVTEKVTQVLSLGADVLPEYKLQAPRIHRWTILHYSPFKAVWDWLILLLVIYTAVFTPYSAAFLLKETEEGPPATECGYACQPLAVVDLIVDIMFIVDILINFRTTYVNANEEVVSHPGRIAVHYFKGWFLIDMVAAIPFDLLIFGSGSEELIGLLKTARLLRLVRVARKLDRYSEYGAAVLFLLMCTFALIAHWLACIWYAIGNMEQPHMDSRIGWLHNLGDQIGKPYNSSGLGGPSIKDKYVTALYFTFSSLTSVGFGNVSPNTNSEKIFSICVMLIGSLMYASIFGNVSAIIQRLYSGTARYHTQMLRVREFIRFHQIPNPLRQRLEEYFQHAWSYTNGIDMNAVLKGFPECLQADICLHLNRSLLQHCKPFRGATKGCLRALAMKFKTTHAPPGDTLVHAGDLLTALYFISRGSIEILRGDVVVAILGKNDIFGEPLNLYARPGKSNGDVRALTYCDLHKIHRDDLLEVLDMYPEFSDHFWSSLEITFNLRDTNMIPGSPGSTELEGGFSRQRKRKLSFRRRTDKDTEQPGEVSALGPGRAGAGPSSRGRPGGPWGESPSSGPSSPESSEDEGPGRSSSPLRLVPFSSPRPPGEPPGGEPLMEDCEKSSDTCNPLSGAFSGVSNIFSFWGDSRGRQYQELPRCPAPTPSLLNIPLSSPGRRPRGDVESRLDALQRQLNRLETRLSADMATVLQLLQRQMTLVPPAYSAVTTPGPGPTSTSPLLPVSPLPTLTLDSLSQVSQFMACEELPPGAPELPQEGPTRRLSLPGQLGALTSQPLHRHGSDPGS
Sequence of M-phase phosphoprotein 8 (Homo sapiens) (Q99549 whole entry, looked up): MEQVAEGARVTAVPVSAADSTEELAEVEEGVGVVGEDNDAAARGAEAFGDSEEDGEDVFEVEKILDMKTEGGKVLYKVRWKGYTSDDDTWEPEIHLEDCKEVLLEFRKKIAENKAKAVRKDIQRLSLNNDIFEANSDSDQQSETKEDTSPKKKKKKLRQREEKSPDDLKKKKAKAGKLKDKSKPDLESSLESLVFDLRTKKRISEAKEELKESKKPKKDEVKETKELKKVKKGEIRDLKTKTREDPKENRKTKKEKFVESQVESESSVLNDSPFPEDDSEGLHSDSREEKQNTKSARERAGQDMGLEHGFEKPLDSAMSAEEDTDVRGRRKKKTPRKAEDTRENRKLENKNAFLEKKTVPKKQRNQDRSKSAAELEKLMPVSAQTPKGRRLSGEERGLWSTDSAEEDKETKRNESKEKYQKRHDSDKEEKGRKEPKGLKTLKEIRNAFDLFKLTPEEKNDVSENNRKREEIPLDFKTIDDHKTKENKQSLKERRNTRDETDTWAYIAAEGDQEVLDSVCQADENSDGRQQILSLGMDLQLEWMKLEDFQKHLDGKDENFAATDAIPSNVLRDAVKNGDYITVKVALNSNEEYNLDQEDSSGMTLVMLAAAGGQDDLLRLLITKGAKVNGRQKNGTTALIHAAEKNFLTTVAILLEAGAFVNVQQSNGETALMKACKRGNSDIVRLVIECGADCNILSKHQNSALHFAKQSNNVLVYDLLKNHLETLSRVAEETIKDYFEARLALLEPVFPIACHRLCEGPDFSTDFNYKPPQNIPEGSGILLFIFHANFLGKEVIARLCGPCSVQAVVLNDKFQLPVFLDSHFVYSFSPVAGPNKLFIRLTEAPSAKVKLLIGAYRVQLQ
Sequence of Transient receptor potential cation channel subfamily V member 1 (Homo sapiens) (Q8NER1 whole entry, looked up): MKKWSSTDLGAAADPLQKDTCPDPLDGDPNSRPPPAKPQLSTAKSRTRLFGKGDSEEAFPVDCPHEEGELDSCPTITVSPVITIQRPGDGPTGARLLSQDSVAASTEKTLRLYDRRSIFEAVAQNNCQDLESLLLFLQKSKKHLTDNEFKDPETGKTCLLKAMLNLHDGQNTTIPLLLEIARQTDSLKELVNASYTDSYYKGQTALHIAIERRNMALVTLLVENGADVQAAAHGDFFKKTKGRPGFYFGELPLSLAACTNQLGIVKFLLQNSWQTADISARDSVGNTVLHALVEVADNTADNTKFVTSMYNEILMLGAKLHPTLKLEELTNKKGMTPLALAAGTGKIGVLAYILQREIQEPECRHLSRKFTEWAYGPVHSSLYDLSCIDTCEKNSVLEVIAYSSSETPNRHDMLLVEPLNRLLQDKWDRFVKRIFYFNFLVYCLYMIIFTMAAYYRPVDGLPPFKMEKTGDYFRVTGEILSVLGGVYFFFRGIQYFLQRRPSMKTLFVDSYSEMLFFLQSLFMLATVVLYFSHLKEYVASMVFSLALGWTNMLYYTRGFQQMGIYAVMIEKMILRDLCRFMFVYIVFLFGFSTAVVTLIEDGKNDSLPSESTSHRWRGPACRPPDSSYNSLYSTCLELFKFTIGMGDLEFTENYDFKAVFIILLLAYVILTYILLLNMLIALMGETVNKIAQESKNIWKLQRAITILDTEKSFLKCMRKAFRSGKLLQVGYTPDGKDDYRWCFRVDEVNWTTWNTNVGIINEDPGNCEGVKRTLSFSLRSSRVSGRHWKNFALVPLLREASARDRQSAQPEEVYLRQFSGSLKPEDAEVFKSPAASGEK
Sequence of Galactokinase (Homo sapiens) (P51570 whole entry, looked up): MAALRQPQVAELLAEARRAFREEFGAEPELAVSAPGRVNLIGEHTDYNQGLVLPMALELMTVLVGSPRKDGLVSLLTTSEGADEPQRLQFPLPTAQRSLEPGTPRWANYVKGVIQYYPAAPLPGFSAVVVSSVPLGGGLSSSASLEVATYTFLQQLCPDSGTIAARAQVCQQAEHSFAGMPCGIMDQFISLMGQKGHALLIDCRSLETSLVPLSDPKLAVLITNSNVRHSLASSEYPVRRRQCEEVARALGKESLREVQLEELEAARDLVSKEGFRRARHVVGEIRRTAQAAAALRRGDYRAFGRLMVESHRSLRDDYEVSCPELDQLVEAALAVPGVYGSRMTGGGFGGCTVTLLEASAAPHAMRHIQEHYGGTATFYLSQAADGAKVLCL
Sequence of N-terminal Xaa-Pro-Lys N-methyltransferase 1 (Homo sapiens) (Q9BV86 whole entry, looked up): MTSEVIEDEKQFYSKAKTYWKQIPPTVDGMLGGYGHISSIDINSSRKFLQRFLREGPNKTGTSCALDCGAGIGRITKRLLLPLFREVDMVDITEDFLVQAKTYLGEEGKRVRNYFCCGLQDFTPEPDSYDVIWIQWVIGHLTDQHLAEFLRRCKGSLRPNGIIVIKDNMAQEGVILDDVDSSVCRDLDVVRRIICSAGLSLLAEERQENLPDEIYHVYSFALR
Sequence of Thyrotropin-releasing hormone receptor (Homo sapiens) (P34981 whole entry, looked up): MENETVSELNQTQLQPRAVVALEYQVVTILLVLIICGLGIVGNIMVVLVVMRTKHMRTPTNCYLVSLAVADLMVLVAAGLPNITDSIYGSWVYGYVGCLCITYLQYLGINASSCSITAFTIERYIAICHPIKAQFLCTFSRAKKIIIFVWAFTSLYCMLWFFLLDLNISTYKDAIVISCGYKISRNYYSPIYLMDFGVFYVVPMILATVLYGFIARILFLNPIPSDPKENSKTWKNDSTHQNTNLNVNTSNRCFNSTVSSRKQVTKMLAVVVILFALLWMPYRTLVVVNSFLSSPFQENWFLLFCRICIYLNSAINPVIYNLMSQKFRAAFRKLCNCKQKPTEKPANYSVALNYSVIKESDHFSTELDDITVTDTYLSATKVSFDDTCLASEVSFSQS

`CC(=O)OCC1=C(C(=O)[O-])N2C(=O)[C@@H](NC(=O)CCC[C@@H](N)C(=O)[O-])[C@H]2SC1.[Zn+2]`: the compound was classed as inactive in assay [1], in assay [3], in assay [8], in [9], in assay [15] and in assay [16]. Also, the result in assay [18] and in [21] was inactive. For the same compound, the Potency entry in assay [2], in assay [4], in [5], in assay [6], in assay [7] and in assay [10] was “inactive” each time. Moreover, the Potency entry in assay [11], in [12], in assay [13], in assay [19] and in assay [20] was “inactive” throughout. Also, the Potency in assay [14] was 44.7 µM (active). The activation in [17] is 1.25%.

Source of the values: PubChem BioAssay (NCATS).
